The source of these data is ChEMBL document CHEMBL1156829.

Structures are written as SMILES. Whole data set: some 5,400 compounds, median “IFI” near 2, cut for the highest 2% near 22. Many of the other results were omitted from the sample, so the highest values are more common in it than they were.

The nature of the assay: NOVARTIS: Inhibition Frequency Index (IFI) - the number of HTS assays where a compound showed > 50% inhibition/induction, expressed as a percentage of the number of assays in which the compound was tested. The class given is functional.
For `CC1CC2CCC(O2)C(C)C(=O)O[C@H](C)CC2CCC(O2)C(C)C(=O)OC(C)CC2CCC(O2)C(C)C(=O)O[C@H](C)CC2CCC(O2)C(C)C(=O)O1` (some centres not stated), the IFI turned out to be 19.2%. `CNCC(O)c1ccc(Cl)c(Cl)c1` (configuration not stated) returned an IFI of 0%. With `C[n+]1c2n(c3ccccc31)N=C(c1ccccc1)C[Se]2`, the IFI turned out to be 3.7%. With `Cc1nc2c(=O)n(C)c(=O)nc-2n(C)n1` the figure was 25%. With `COc1ccc(Cn2cccc(C(=O)Nc3ccc(OC)cc3)c2=O)cc1` the figure was 5.26%; with `CC(=O)O[C@]1(C(C)=O)CCC2C3C=CC4=CC(=O)CC[C@]4(C)C3CC[C@@]21C` (some centres not stated), 2.33%. As for `CO[C@H]1[C@H](C)[C@@H]([C@H]2CC[C@H]([C@@H]3CC[C@H]([C@@]4(C)O[C@]5(O[C@H](C[C@@H]6O[C@](O)([C@@H](C)C(=O)O)[C@@H](C)[C@H](O[C@H]7CC[C@H](OC)[C@@H](C)O7)[C@@]6(C)OC)C[C@@H](OC)[C@H]5C)[C@H](C)[C@H]4OC)O3)O2)O[C@](C)(O)[C@@H]1C`, the IFI worked out at 15.5%. Then `C[C@@H]1C[C@@H]([C@H](O)CC2CC(=O)NC(=O)C2)C(=O)[C@@H](C)C1`, with 19.7%. Then `CCC1CC2CCC(O2)C(C)C(=O)OC(C)CC2CCC(O2)C(C)C(=O)OC(CC)CC2CCC(O2)C(C)C(=O)OC(C)CC2CCC(O2)C(C)C(=O)O1` (configuration not stated), with 24.1%; and `C=CC12CCN(CC1)C(C(O)c1ccnc3ccc(OC)cc13)C2` (configuration not stated), with 0%; and `CC[C@@H]1CN2CC[C@H]1C[C@H]2[C@H](O)c1ccnc2ccc(OC)cc12`, with 1.32%. On to `CC[C@H]1CN2CC[C@@H]1C[C@@H]2[C@@H](O)c1ccnc2ccc(OC)cc12`, for which the IFI turned out to be 2.16%. On to `Clc1cccc(CNC2CCN(CCc3ccccc3)CC2)c1`, for which the IFI stood at 0.781%. With `CC1=CC(=O)OC[C@]23CCC(C)=C[C@H]2O[C@@H]2C[C@@H](OC(=O)C=CC=CC(=O)OCC1)[C@@]3(C)[C@]21CO1`, the IFI worked out at 22.6%. On to `CC=C[C@H]1O[C@@](O)([C@H](C)C(O)C(C)[C@@H]2OC(=O)C(OC)=CC(C)=C[C@H](C)[C@H](O)[C@H](CC)[C@H](O)C(C)CC(C)=CC=C[C@H]2OC)C[C@@H](O[C@@H]2C[C@H](O)[C@@H](OC(N)=O)[C@H](C)O2)[C@@H]1C` (some centres not stated), for which the IFI was found to be 15%.

`NC(=O)Oc1ccc(Cc2ccccc2)cc1` displayed an IFI of 0%. With `CCC(=O)OC(C(C)C(=O)O)C(C)C1OC2(CCC(C)(C3CCC(C)(C4OC(C5OC(O)(CO)C(C)CC5C)CC4C)O3)O2)CC(O)C1C` (configuration not stated) the figure was 8.62%.

The molecule `c1ccc(-c2nn(-c3ccccc3)[n+](-c3ccccc3)n2)cc1` yielded an IFI of 11.2%. Then `O=C(NNC(=O)c1csnn1)c1ccc(Cl)cc1`, with 1%; and `CCCCCCCc1cc(O)c2c3c(c(=O)oc2c1)CCC(C)C3` (configuration not stated), with 0%; and `Cc1cc(N(C)C)cc(C)[n+]1OC(=O)N(c1ccccc1)c1ccccc1`, with 16.7%. With `Cc1ccc(CN2C3CCCC2CC(NC(=O)Nc2cccc(F)c2)C3)cc1` (configuration not stated) the figure was 1.32%; with `CC(C)[C@@]1(NC(=O)[C@@H]2C[C@@H]3c4cccc5[nH]cc(c45)C[C@H]3N(C)C2)O[C@@]2(O)[C@@H]3CCCN3C(=O)[C@H](CC3CCCCC3)N2C1=O`, 9.52%. With `C=CC(C)(CCC=C(C)C)c1ccc2c3c(c[nH]c13)CC(CO)NC(=O)C(C(C)C)N2C` (configuration not stated) the figure was 11.3%; with `CCc1cc2c(cc1-c1csc(NC(=N)N)n1)C(C)(C)CCC2(C)C`, 5.16%.

`CC1CC(C)CC(C)C(O)C(C#N)=CC=CCC(C2CCCC2C(=O)O)OC(=O)CC(O)C(C)C1` (configuration not stated): the IFI was found to be 25.8%. Molecule `C[C@H]1C[C@H](C)C(=O)[C@@H]([C@@H](O)CC2CC(=O)NC(=O)C2)C1` gave an IFI of 23.9%. With `COc1ccc(NC2=C(N3CCCCC3)C(=O)c3ccccc3C2=O)cc1` the figure was 18.7%; with `C=C1[C@@H](C)[C@H]2[C@H](Cc3ccccc3)NC(=O)[C@]23C(OC(C)=O)C=C[C@@](C)(O)C(=O)[C@@H](C)CC=C[C@H]3[C@@H]1O` (some centres not stated), 6.9%. `C=CC1CN2CCC1CC2[C@H](c1ccnc2ccccc12)S(=O)(=O)O` (some centres not stated) returned an IFI of 0%. Then `COc1ccccc1-n1c(/C=C/c2cc(Br)ccc2O)nc2ccccc2c1=O`, with 8.06%; and `CCCCCCCCCCCCn1ccc(=N)cc1`, with 15.4%; and `C=CC1CN2CCC1CC2[C@@H](OC(=O)c1ccc(C(C)(C)C)cc1)c1ccnc2ccc(OC)cc12` (some centres not stated), with 0%.

`COc1cc2c(O[C@@H]3O[C@H](CO)[C@@H](O)[C@H](O)[C@H]3O)c3c(c(-c4ccc5c(c4)OCO5)c2cc1OC)C(=O)OC3` yielded an IFI of 12.4%. With `Cc1ccc(O)c(C(=O)c2c[nH]c(-c3nc4ccccc4[nH]3)c2)c1` the figure was 0%; with `OCCC1CN(Cc2cccc(Cl)c2)CCN1Cc1ccccc1` (configuration not stated), 7.69%. Consider `CC[C@H]1CN2CCc3cc(OC)c(OC)cc3[C@@H]2C[C@@H]1C[C@@H]1NCCc2cc(OC)c(OC)cc21`, for which the IFI was 37%. For `C[C@@H]1C[C@@H](C)C(=O)[C@@H](C(O)CC2CC(=O)NC(=O)C2)C1` (some centres not stated), the IFI was 23.4%. The molecule `CCCC[C@@H](C)C(O)[C@H]1C(=O)N[C@@H](CC)C(=O)N(C)CC(=O)N(C)[C@@H](CC(C)C)C(=O)N[C@@H](C(C)C)C(=O)N(C)[C@@H](CC(C)C)C(=O)N[C@@H](C)C(=O)N[C@@H](C)C(=O)N(C)[C@@H](CC(C)C)C(=O)N(C)[C@@H](CC(C)C)C(=O)N(C)[C@@H](C(C)C)C(=O)N1C` (some centres not stated) came in with an IFI of 3.45%. Then `CN1CCN(c2nc(Cl)nc3[nH]cnc23)CC1`, with 0.699%. In turn, `CC(=O)N(C1=C(N(C)C)C(=O)c2ccccc2C1=O)c1cccc(Cl)c1` yielded an IFI of 7.14%.

`COc1ccc(C(Cc2ccccc2)NC2CN3CCC2CC3)cc1` (configuration not stated): the IFI amounted to 0%. With `CC[C@@]1(O)C[C@H](O[C@@H]2CC(N(C)C)[C@@H](O[C@@H]3C[C@@H](O)[C@@H](O[C@@H]4CCC(=O)[C@@H](C)O4)C(C)O3)[C@@H](C)O2)c2c(cc3c(c2O)C(=O)c2c(O)ccc(O)c2C3=O)[C@H]1C(=O)OC` (some centres not stated) the figure was 21.4%. With `CCN1C(=O)N(CC(N)=O)C(=O)C12CCN(Cc1ccc(N(C)c3ccccc3)cc1)CC2` the figure was 3.85%; with `CC(=O)N(C1=C(N(C)C)C(=O)c2ccccc2C1=O)c1ccc(F)c(F)c1`, 23.1%; with `CC(C)N1CC=C(c2c[nH]c3ccccc23)CC1`, 0%. With `COc1cc2c3cc1Oc1c(OC)c(OC)cc4c1C(Cc1ccc(O)c(c1)Oc1ccc(cc1)CC3N(C)CC2)N(C)CC4` (configuration not stated) the figure was 7.14%.
